Screens from PubChem.
The list is not random: actives were taken first. Their share in the collection is about 4.8%.
APP 5'UTR act = activators of APP 5'UTR luciferase reporter, primary screen, SH-SY5Y cells; SH-SY5Y APP 5'UTR luciferase reporter, luminescence; zero percent = DMSO vehicle wells; activation, % at 2 µM; 190,000 compounds, 1% hits; AID 1276, 2008;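 active = activation above a set limit, based on mean plus 3 SD of controls, cut at about 140% in these data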
Hsp70 act = Hsp70 transcriptional activators, primary screen, cell-based, HeLa, Hsp70 promoter luciferase, luminescence, 10 µM | HeLa Hsp70 promoter luciferase reporter; scaled: vehicle 0, proteasome-inhibitor control 100% | 200,000 compounds, 0.04% hits | activation, % at 10 µM | AID 1203, 2008;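 active = activation above the mean across all tested compounds plus 3 SD, cutoff set per campaign, cut at about 5.5% in these data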;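 also: 100% = MG132 at 30 µM as the positive control and 0% = DMSO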
APP 5UTR inh = inhibitors of APP translation via 5'UTR reporter, primary screen, APP 5'UTR luciferase, SH-SY5Y cells; SH-SY5Y APP 5'UTR-luciferase reporter, luminescence; inhibition, % at 2 µM; 190,000 compounds, 0.82% hits; AID 1285, 2008;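 active = inhibition above a set limit, derived from the sample mean plus 3 SD, cut at about 45% in these data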
NF-kB expr up = activators of NF-kB expression in neurons, primary screen, cell-based, HTS; human neuronal cells, NF-kB reporter expression; active compounds read high; fold change at 12.5 µM; 190,000 compounds, 1.6% hits; AID 1239, 2008; in the data active = fold change above about 3.3
STAT1 activator = STAT1 signaling activators, primary screen, cell-based, HTS, luciferase reporter | 200,000 compounds, 2.6% hits | NIH 3T3 STAT1-luciferase reporter, IFN-gamma, luminescence; 100% = IFN-gamma alone, no compound | activation (% of control), % at 5.5 µM | AID 932, 2007;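 active = activation above the screen-wide mean activation plus 3 SD, cut at about 130% in these data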;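 also: raw ratio to IFN-gamma control signal so 100% means no change and 0% no light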
Wee1 stabilizer = Wee1 degradation inhibitors, primary screen, cell-based, HeLa, Wee1K328M-luciferase, luminescence; Wee1-like protein kinase (Homo sapiens), P30291; HeLa Luc-Wee1K328M stability; 100% = proteasome inhibitor MG132 effect; reporter increase, % at 5 µM; 220,000 compounds, 1.2% hits;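 active = activation above the mean of all tested compounds plus 3 SD, set per screening run, cut at about 8.8% in these data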;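 also: cells exposed to compound for 20 h before luminescence read; 0% = DMSO alone and 100% = MG132 at 30 µM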
Target sequence (P30291 whole entry K328M): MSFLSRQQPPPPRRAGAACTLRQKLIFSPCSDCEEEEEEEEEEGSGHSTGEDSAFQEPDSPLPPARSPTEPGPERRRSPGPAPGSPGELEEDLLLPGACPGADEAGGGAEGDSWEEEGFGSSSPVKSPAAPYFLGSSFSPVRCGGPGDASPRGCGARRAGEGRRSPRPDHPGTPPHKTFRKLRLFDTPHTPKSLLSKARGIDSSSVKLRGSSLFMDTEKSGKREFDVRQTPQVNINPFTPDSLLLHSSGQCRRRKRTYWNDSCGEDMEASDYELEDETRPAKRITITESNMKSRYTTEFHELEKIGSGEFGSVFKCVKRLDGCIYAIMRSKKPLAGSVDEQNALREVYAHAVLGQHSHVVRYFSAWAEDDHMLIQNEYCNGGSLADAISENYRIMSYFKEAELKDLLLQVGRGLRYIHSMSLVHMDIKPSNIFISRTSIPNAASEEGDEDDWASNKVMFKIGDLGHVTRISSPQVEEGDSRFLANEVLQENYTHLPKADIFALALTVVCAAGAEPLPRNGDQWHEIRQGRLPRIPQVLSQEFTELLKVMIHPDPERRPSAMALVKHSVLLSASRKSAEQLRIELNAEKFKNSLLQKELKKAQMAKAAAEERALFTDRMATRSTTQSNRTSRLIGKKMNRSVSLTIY
Starred values were filed as active, the others as inactive.

`Cn1c(=O)c2[nH]c(CNc3ccc(C(=O)O)cc3)nc2n(C)c1=O` gave Wee1 stabilizer 2.8.
`Cc1ccc(CC(=O)Nc2nc3c(s2)CCCC3)cc1` gave APP 5'UTR act 15.9, Hsp70 act -0.4, APP 5UTR inh -15.9, NF-kB expr up 3.35*, STAT1 activator 101.2 and Wee1 stabilizer 1.4.
Nc1nc2nc(-c3ccccc3)cc(=O)n2[nH]1 was read as APP 5'UTR act -2.7, Hsp70 act -0.2, APP 5UTR inh 2.7, NF-kB expr up 1.02, STAT1 activator 105.1 and Wee1 stabilizer -1.9.
Screening O=C(O)c1cccc(N2C(=O)/C(=C/c3ccc(SCc4ccc(Cl)cc4)o3)SC2=S)c1 returned APP 5'UTR act 17.1, Hsp70 act -0.3, APP 5UTR inh -17.1, NF-kB expr up 1.03, STAT1 activator 106.5 and Wee1 stabilizer 12.2*.
COc1ccc2c(c1OC)C(C1c3c(cc4c(c3OC)OCO4)CCN1C)OC2=O (centres undefined) was read as APP 5'UTR act 15.4, Hsp70 act -0.1, APP 5UTR inh -15.4, NF-kB expr up 1.11, STAT1 activator 103.8 and Wee1 stabilizer 1.4.
COCCn1c(SCC(=O)c2cc(C)n(C)c2C)nc2ccccc2c1=O was read as APP 5'UTR act 11.8, Hsp70 act 0.1, APP 5UTR inh -11.8, NF-kB expr up 1.13, STAT1 activator 111.8 and Wee1 stabilizer -1.1.
`NS(=O)(=O)c1ccc(NC(=O)COC(=O)c2cc3ccccc3cc2O)cc1` gave Wee1 stabilizer 1.1.
COC(CC(=O)NNC(=S)Nc1ccccc1)OC was read as APP 5'UTR act 17.5, Hsp70 act -0.1, APP 5UTR inh -17.5, NF-kB expr up 1.07, STAT1 activator 101.4 and Wee1 stabilizer 0.4.
`CCCC(=O)N1CCN(c2ccc(NC(=O)c3ccc(Br)o3)cc2)CC1` gave APP 5'UTR act 7.3, Hsp70 act 0.0, APP 5UTR inh -7.3, NF-kB expr up 0.8, STAT1 activator 104.2 and Wee1 stabilizer 5.9.
`COc1cc(NS(=O)(=O)c2ccc(NC(=S)NC(=O)CC(C)C)cc2)nc(OC)n1` gave APP 5'UTR act -54.5, Hsp70 act -0.3, APP 5UTR inh 54.5*, NF-kB expr up 1.14, STAT1 activator 105.7 and Wee1 stabilizer -0.1.
`Cc1c(C(=O)N/N=C/C(C)C)[nH]c2c([N+](=O)[O-])cccc12` gave APP 5'UTR act -92.4, Hsp70 act -0.4, APP 5UTR inh 92.4*, NF-kB expr up 1.07, STAT1 activator 70.7 and Wee1 stabilizer -2.6.
`Cc1nc(NC(N)=S)sc1C(=O)Nc1ccccc1` gave APP 5'UTR act -9.0, Hsp70 act -0.3, APP 5UTR inh 9.0, NF-kB expr up 1.22, STAT1 activator 97.8 and Wee1 stabilizer 1.6.
Screening Nc1c(Cl)cnc(C(Cl)(Cl)Cl)c1Cl returned APP 5'UTR act 5.5, Hsp70 act -0.1, APP 5UTR inh -5.5, NF-kB expr up 0.99, STAT1 activator 88.5 and Wee1 stabilizer 1.2.
For Oc1ccc(/C=N/Nc2nccnc2Cl)c(O)c1 the results were Hsp70 act -0.5, NF-kB expr up 1.19, STAT1 activator 93.8 and Wee1 stabilizer 10.1*.
`CC(C)=CC(=O)Nc1ccc2c(c1)OCO2` gave APP 5'UTR act 126.1, Hsp70 act 0.1, APP 5UTR inh -126.1, NF-kB expr up 4.53*, STAT1 activator 111.1 and Wee1 stabilizer -1.4.
Screening CCOC(=O)c1csc(NC(=O)c2ccccc2)n1 returned APP 5'UTR act 144.2*, Hsp70 act -0.1, APP 5UTR inh -144.2, NF-kB expr up 3.64*, STAT1 activator 136.1* and Wee1 stabilizer 2.9.
`COc1ccc(-c2csc(N(C)C(=O)c3cccs3)n2)cc1` gave APP 5'UTR act 72.9, Hsp70 act -0.3, APP 5UTR inh -72.9, NF-kB expr up 1.48, STAT1 activator 131.2* and Wee1 stabilizer -3.8.
For Oc1ccccc1-c1cc(-c2cccc(F)c2)n[nH]1 the results were APP 5'UTR act 202.0*, Hsp70 act -0.2, APP 5UTR inh -202.0, NF-kB expr up 9.9*, STAT1 activator 109.3 and Wee1 stabilizer 4.3.
COc1cc(/C=C/C(=O)c2ccc(O)cc2)ccc1OCC#N was read as APP 5'UTR act -14.7, Hsp70 act 0.0, APP 5UTR inh 14.7, NF-kB expr up 3.72*, STAT1 activator 92.6 and Wee1 stabilizer -0.3.
For Cc1ccc2nc3sc(C(=O)NCc4ccco4)c(N)c3cc2c1 the results were APP 5'UTR act 179.2*, Hsp70 act 0.0, APP 5UTR inh -179.2, NF-kB expr up 3.66*, STAT1 activator 139.4* and Wee1 stabilizer 1.3.
`N#Cc1c(SCc2ccccc2)sc(C(=O)c2ccccc2)c1N` gave APP 5'UTR act 3.0, Hsp70 act -0.3, APP 5UTR inh -3.0, NF-kB expr up 1.06, STAT1 activator 99.5 and Wee1 stabilizer 9.2*.
`O=C(Nc1nccs1)c1ccc(NC(=O)c2ccco2)cc1` gave APP 5'UTR act 42.0, Hsp70 act -0.3, APP 5UTR inh -42.0, NF-kB expr up 1.87, STAT1 activator 136.8* and Wee1 stabilizer 3.3.
`Nc1cc2nc[nH]c2cc1N` gave APP 5'UTR act 162.6*, Hsp70 act 0.0, APP 5UTR inh -162.6, NF-kB expr up 1.62, STAT1 activator 123.1 and Wee1 stabilizer 3.2.
COc1cc2cc3c(N)c(C(=O)NCc4ccco4)sc3nc2cc1OC was read as APP 5'UTR act 28.7, Hsp70 act -0.1, APP 5UTR inh -28.7, NF-kB expr up 0.98, STAT1 activator 146.5* and Wee1 stabilizer 2.5.
`CN1CCN(C(=O)c2ccc3nc(-c4ccccc4)c(-c4ccccc4)nc3c2)CC1` gave APP 5'UTR act 1.1, Hsp70 act 0.2, APP 5UTR inh -1.1, NF-kB expr up 1.05, STAT1 activator 98.2 and Wee1 stabilizer 1.2.
For Cc1ccc(C)c(N2CCN(S(=O)(=O)c3cccc4cccnc34)CC2)c1 the results were APP 5'UTR act -2.9, Hsp70 act -0.1, APP 5UTR inh 2.9, NF-kB expr up 0.95, STAT1 activator 103.7 and Wee1 stabilizer 0.0.
For Cc1noc(C)c1CS(=O)(=O)c1ccc(Br)cc1 the results were APP 5'UTR act -1.1, Hsp70 act -0.3, APP 5UTR inh 1.1, NF-kB expr up 1.05, STAT1 activator 99.9 and Wee1 stabilizer -2.5.
